The results in this text go back to paper PMC7862700, “An all-to-all approach to the identification of sequence-specific readers for epigenetic DNA modifications on cytosine”.

Assay in all cases: DAPPL (digital affinity profiling via proximity ligation, sequencing); 10 mM Tris-HCl pH 7.5, 50 mM NaCl, 1 mM DTT, 4% glycerol, room temperature, 30 min; GST-TFs on glutathione beads, 16-mer random dsDNA library, 0.1% formaldehyde crosslink after washing; high values mean tight binding
Settings in all cases: protein: recombinant; tags: N-terminal GST; dsDNA, one strand shown

Test [1] concerns the target T1, ERF (Homo sapiens, UniProt P50548 1-548).
T1 sequence: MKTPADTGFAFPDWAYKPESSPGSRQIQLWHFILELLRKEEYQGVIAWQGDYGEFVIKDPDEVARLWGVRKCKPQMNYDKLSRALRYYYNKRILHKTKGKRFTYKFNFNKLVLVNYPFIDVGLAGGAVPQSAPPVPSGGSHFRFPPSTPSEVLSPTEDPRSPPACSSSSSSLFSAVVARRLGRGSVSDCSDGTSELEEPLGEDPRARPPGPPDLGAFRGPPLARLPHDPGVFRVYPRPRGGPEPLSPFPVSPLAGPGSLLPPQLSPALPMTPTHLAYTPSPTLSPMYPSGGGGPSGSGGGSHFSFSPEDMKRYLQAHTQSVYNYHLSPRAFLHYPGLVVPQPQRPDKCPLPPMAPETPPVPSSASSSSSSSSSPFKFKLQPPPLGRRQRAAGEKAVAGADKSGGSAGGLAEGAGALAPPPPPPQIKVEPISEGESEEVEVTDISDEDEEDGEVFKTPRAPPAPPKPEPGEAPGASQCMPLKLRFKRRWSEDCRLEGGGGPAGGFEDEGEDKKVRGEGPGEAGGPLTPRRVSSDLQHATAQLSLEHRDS
In outline: (§1)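 Each value of binding signal is a hexamer's read frequency for a factor divided by the same hexamer's frequency in the tag-only sample. Barcoded, bead-captured GST fusions of human transcription factors made in yeast were pooled with that sample and incubated with 200 nmole of a random double-stranded 16-mer DNA library in Tris/NaCl/DTT/glycerol buffer at room temperature for 30 min. Washing, 0.1% formaldehyde crosslinking, proximity ligation, PCR and Illumina NextSeq500 sequencing followed.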

Test [2] concerns the target T2, ETV3L (Homo sapiens, UniProt Q6ZN32 1-361).
T2 sequence: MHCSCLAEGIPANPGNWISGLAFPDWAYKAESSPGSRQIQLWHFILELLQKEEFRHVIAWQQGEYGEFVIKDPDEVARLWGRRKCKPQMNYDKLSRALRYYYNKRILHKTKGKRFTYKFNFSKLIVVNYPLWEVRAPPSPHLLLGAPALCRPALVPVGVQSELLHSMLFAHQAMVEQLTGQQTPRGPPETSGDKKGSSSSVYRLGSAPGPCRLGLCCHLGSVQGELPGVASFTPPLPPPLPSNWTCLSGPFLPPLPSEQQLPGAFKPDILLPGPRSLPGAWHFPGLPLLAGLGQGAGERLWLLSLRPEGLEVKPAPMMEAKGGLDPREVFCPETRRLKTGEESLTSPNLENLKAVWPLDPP
A digest of the protocol: as §1

Test [3] deals with T3, ETS2 (Homo sapiens, UniProt P15036 1-469).
T3 sequence: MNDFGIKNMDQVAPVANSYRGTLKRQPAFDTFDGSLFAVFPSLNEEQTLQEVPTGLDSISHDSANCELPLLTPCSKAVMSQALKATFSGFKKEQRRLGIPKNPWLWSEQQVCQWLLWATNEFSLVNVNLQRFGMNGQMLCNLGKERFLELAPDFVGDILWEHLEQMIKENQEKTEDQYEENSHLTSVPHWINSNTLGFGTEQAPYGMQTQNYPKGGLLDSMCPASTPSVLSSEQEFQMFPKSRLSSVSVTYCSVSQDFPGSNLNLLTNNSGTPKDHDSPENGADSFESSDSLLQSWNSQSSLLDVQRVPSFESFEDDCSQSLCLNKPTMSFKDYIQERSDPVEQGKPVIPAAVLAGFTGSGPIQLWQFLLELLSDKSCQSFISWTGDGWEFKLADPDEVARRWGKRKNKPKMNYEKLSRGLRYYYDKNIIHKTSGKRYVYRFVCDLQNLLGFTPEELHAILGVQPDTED
In outline: as §1

For test [4], the target named is T4, SPDEF (Homo sapiens, UniProt O95238 1-335).
T4 sequence: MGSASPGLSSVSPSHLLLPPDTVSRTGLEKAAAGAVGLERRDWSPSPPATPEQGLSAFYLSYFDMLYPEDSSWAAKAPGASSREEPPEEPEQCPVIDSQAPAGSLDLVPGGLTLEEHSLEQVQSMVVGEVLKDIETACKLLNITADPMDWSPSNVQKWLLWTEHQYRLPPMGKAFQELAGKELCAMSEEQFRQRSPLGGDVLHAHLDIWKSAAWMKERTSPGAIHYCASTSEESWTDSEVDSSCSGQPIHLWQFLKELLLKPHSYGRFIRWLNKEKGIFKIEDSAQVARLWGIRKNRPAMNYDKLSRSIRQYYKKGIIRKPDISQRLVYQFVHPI
A digest of the protocol: as §1

For test [5], the target named is T5, ETV7 (Homo sapiens, UniProt Q9Y603 1-341).
T5 sequence: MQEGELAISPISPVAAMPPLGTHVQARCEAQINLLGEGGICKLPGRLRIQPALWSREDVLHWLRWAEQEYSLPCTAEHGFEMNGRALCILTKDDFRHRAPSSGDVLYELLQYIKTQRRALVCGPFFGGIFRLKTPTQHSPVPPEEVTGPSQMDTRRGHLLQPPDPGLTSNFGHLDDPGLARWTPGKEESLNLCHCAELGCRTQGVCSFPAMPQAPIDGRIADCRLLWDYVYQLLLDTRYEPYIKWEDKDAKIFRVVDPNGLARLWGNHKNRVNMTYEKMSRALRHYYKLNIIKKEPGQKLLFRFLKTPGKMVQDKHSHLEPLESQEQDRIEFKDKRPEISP
In outline:
as §1

Test [6] concerns the target T6, ELF5 (Homo sapiens, UniProt Q9UKW6-2 1-255).
T6 sequence: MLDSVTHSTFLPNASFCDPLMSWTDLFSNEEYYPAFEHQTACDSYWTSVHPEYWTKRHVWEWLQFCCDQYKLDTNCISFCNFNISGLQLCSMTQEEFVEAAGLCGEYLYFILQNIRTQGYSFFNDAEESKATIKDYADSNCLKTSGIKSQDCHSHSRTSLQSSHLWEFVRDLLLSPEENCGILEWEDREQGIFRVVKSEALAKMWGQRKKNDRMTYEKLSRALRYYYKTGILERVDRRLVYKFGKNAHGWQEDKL
A digest of the protocol:
as §1

Test [7] addresses T7, ETV3 (Homo sapiens, UniProt P41162-2 1-143).
T7 sequence: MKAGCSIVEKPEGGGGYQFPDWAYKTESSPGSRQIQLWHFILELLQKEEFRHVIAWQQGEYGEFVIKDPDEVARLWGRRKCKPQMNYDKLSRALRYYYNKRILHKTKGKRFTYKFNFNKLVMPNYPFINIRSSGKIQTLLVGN
A digest of the protocol:
as §1

Test [8] deals with ETV6 (Homo sapiens, UniProt P41212 1-452). A digest of the protocol:
as §1

Sequence of ETV6 (P41212 whole entry): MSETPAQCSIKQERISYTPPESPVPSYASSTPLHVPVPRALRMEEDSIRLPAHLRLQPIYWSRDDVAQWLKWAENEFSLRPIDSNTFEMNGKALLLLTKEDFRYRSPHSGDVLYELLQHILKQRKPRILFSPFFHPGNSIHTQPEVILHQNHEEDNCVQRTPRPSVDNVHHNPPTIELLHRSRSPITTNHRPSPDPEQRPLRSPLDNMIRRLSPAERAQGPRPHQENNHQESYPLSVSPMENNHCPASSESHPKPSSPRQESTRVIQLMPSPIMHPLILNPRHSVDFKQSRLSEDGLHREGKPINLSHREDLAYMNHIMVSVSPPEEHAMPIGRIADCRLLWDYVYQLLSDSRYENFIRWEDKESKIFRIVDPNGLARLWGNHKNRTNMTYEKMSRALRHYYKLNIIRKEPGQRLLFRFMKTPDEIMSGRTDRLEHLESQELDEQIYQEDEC

In the case of CACTGT, the binding signal in test [1] is 1.16 fold enrichment (6-mer frequency, TF over GST control); in test [2], 1.09 fold enrichment (6-mer frequency, TF over GST control); in test [3], 1.13 fold enrichment (6-mer frequency, TF over GST control); in test [4] it was 1.11 fold enrichment (6-mer frequency, TF over GST control); in test [5], 1.13 fold enrichment (6-mer frequency, TF over GST control); in test [6] it was 1.12 fold enrichment (6-mer frequency, TF over GST control). The binding signal in test [7] is 1.12 fold enrichment (6-mer frequency, TF over GST control); in test [8] it was 1.05 fold enrichment (6-mer frequency, TF over GST control).
As to ACAACC, the binding signal was 1.19 fold enrichment (6-mer frequency, TF over GST control) in test [1]; 1.17 fold enrichment (6-mer frequency, TF over GST control) in test [2]; 1.26 fold enrichment (6-mer frequency, TF over GST control) in test [3]; 1.28 fold enrichment (6-mer frequency, TF over GST control) in test [4]; 1.18 fold enrichment (6-mer frequency, TF over GST control) in test [5]; 1.22 fold enrichment (6-mer frequency, TF over GST control) in test [6]. In addition, the binding signal is 1.29 fold enrichment (6-mer frequency, TF over GST control) in test [7] and 1.28 fold enrichment (6-mer frequency, TF over GST control) in test [8].
In the case of AAACTT, the binding signal in test [1] is 1.36 fold enrichment (6-mer frequency, TF over GST control); in test [2], 1.24 fold enrichment (6-mer frequency, TF over GST control); in test [3], 1.32 fold enrichment (6-mer frequency, TF over GST control); in test [4] it was 1.1 fold enrichment (6-mer frequency, TF over GST control); in test [5] it was 1.22 fold enrichment (6-mer frequency, TF over GST control); in test [6], 1.43 fold enrichment (6-mer frequency, TF over GST control). Moreover, the binding signal in test [7] was 1.34 fold enrichment (6-mer frequency, TF over GST control); in test [8], 1.29 fold enrichment (6-mer frequency, TF over GST control).
Turning to CGGTTC, the binding signal was 1.21 fold enrichment (6-mer frequency, TF over GST control) in test [1]; 1.17 fold enrichment (6-mer frequency, TF over GST control) in test [2]; 1.21 fold enrichment (6-mer frequency, TF over GST control) in test [3]; 1.63 fold enrichment (6-mer frequency, TF over GST control) in test [4]; 1.17 fold enrichment (6-mer frequency, TF over GST control) in test [5]; 1.33 fold enrichment (6-mer frequency, TF over GST control) in test [6]. For the same sequence, the binding signal in test [7] is 1.3 fold enrichment (6-mer frequency, TF over GST control); in test [8], 1.4 fold enrichment (6-mer frequency, TF over GST control).
With GAAGTG, the binding signal in test [1] was 1.48 fold enrichment (6-mer frequency, TF over GST control); in test [2] it was 1.53 fold enrichment (6-mer frequency, TF over GST control); in test [3], 1.55 fold enrichment (6-mer frequency, TF over GST control); in test [4] it was 1.47 fold enrichment (6-mer frequency, TF over GST control); in test [5] it was 1.7 fold enrichment (6-mer frequency, TF over GST control); in test [6], 1.79 fold enrichment (6-mer frequency, TF over GST control). Also, the binding signal in test [7] was 1.75 fold enrichment (6-mer frequency, TF over GST control); in test [8], 1.93 fold enrichment (6-mer frequency, TF over GST control).
With GGATAT, the binding signal in test [1] was 1.62 fold enrichment (6-mer frequency, TF over GST control); in test [2], 1.55 fold enrichment (6-mer frequency, TF over GST control); in test [3] it was 1.66 fold enrichment (6-mer frequency, TF over GST control); in test [4] it was 2.38 fold enrichment (6-mer frequency, TF over GST control); in test [5] it was 1.48 fold enrichment (6-mer frequency, TF over GST control); in test [6] it was 1.92 fold enrichment (6-mer frequency, TF over GST control). Besides, the binding signal in test [7] is 1.71 fold enrichment (6-mer frequency, TF over GST control); in test [8] it was 1.6 fold enrichment (6-mer frequency, TF over GST control).
As for TTTAAT, the binding signal in test [1] was 1.33 fold enrichment (6-mer frequency, TF over GST control); in test [2] it was 1.37 fold enrichment (6-mer frequency, TF over GST control); in test [3], 1.37 fold enrichment (6-mer frequency, TF over GST control); in test [4], 1.17 fold enrichment (6-mer frequency, TF over GST control); in test [5], 1.46 fold enrichment (6-mer frequency, TF over GST control); in test [6], 1.28 fold enrichment (6-mer frequency, TF over GST control). Further, the binding signal is 1.21 fold enrichment (6-mer frequency, TF over GST control) in test [7] and 1.28 fold enrichment (6-mer frequency, TF over GST control) in test [8].
